# Reference: PubChem BioAssay (Tox21)
# Several values for one entry are separate records, joined by “and”; a condition that tells them apart may be missing. Identical values can stand only once. Unmarked numbers belong to inactive results. Activity calls are given as the source filed them. Calls follow the shape of the dose curve; as a rule, active = well fitted curve in the direction sought with a large enough effect in the repeat runs; inconclusive = weak or mixed curves; inactive = flat fitted curve, though single readings scatter.
# Assay: qHTS assay to test for compound auto fluorescence at 535 nm (green) in HepG2 cell free culture (AID 720686)
# Details: Cell-free medium, green autofluorescence 485/535 nm; series mostly up to 91.3 µM
# Source text: U.S. Tox21 Program National Center for Advancing Translational Sciences [NCATS] NIH Chemical Genomics Center [NCGC] U.S. Environmental Protection Agency [EPA] National Institutes of Environmental Health Sciences [NIEHS] National Toxicology Program [NTP] U.S. Food and Drug Administration [FDA] Tox21 Assay Overview: Compound auto fluorescence often interferes with screening of the compound library against various biological targets and signaling pathways. Some of these compounds may have fluorophoric properties. Such properties may interfere with the assay outputs resulting in false positives and/or negatives. To decrease such complications and ensure the compound activities are relevant in terms of biological response, the Tox21 10K compound library was screened for auto fluorescence. From the fluorophores used as reporter signals in our screening assays, the auto fluorescence equivalencies of compounds against three fluorophores have been evaluated: Triamterene, Fluorescein and Rose Bengal sodium for blue, green and red fluorescence, respectively. The fluorescence intensities were measured using Excitation/Emission wavelengths at 405/460nm, 485/535nm and 540/590nm for blue, green and red labels, respectively. This assay includes the green fluorescence data.
# Tox21 Assay Protocol Summary: 5 uL of culture medium (MEM containing 10% FBS) per well was dispensed into black wall/clear bottom 1536-well plates using a Multidrop Combi Dispenser (ThermoFisher Scientific, Waltham, MA). After 23 nL compound or DMSO vehicle was transferred into assay plate by a pintool work station (Kalypsys, San Diego, CA), fluorescence intensities in the assay plates were measured by an Envision (PerkinElmer, Shelton, CT) plate reader using three labels for measuring blue, green and red fluorescence at […] 460, 535 and 590nm respectively.
# % is scaled to controls: 0 for no effect and ±100 for the full control effect.
Structure (SMILES),outcome,"fluorescence, % of fluorescein control"
Oc1ccc(Sc2ccc(O)cc2)cc1,inactive,
C1CCC2OC2C1 (stereo not given),inactive,
Cc1cc(NC(=O)C(=O)O)cc(C)c1Oc1ccc(O)c2c1CCC2,inactive,
Cn1c(N)nc2nc[nH]c2c1=O,inactive,
Cc1c(Cn2ccnc2)c2ccccc2n1CCC(=O)O,inactive,
COCCCCCCCCOCCC[Si](C)(O[Si](C)(C)C)O[Si](C)(C)C,inactive,
CC1(C)CCC(C)(C)c2cc(NC(=O)c3ccc(C(=O)O)cc3)ccc21,inactive,
NC[C@H]1O[C@H](O[C@H]2[C@H](O)[C@@H](O[C@H]3O[C@H](CO)[C@@H](O)[C@H](N)[C@H]3O)[C@H](N)C[C@@H]2N)[C@H](O)[C@@H](O)[C@@H]1O,,-0.0088% [at 18.6 µM] and 0.0013% [at 3.72 µM]
Cc1ncsc1CCO,inactive,
CCCCCOC(=O)COc1cc(N2C(=O)C3=C(CCCC3)C2=O)c(F)cc1Cl,inactive,
Cc1ccc(C)o1,inactive,
O=C(O)c1cccc(N(Cc2cccnc2)c2ccc(OC(F)F)c(OC(F)F)c2)c1,inactive,
CN(C)CC[C@@H](c1ccc(Br)cc1)c1ccccn1,inactive,
O=C1CCCCCO1,inactive,
CC(=O)OC/C=C/c1ccccc1,inactive,
C=CC[N+]1([C@H]2C[C@H]3[C@@H]4CC[C@H]5C[C@H](OC(C)=O)[C@@H](N6CCCCC6)C[C@]5(C)[C@H]4CC[C@]3(C)[C@H]2OC(=O)CC)CCCCC1,inactive,
CCN(CC)C(C)CN1c2ccccc2Sc2ccccc21 (stereo not given),,-0.0641% [at 18.6 µM]
O=C(NS(=O)(=O)/C=C/c1cccs1)c1ccc(F)cc1Br,inactive,
CC(C)(C)c1cc(CCC(=O)OCC(COC(=O)CCc2cc(C(C)(C)C)c(O)c(C(C)(C)C)c2)(COC(=O)CCc2cc(C(C)(C)C)c(O)c(C(C)(C)C)c2)COC(=O)CCc2cc(C(C)(C)C)c(O)c(C(C)(C)C)c2)cc(C(C)(C)C)c1O,inactive,
C=CC(=O)OCCOC(=O)CCC(=O)O,inactive,

Structure (SMILES),outcome,"fluorescence, % of fluorescein control"
Nc1nc(N)c2nc(CNc3ccc(C(=O)N[C@@H](CCC(=O)O)C(=O)O)cc3)cnc2n1,inactive,
CC(C)(C)c1cc(CO)cc(C(C)(C)C)c1O,inactive,
O=C(C(=O)c1ccc(Br)cc1)c1ccc(Br)cc1,,-0.0449% [at 18.6 µM]
Cn1c(NCCN(CCO)CCCc2ccc([N+](=O)[O-])cc2)cc(=O)n(C)c1=O,inactive,
COc1cc(C(C)(C)C)c(O)c(C(C)(C)C)c1,inactive,
Cc1cc(O)ccc1N,inactive,
O=C1[C@H](CC[C@H](O)c2ccc(F)cc2)[C@@H](c2ccc(O)cc2)N1c1ccc(F)cc1,inactive,
O=C(O)COC(=O)Cc1ccccc1Nc1c(Cl)cccc1Cl,,0.0255% [at 18.6 µM]
Cl/C(=C\n1cncn1)c1ccc(Cl)cc1Cl,inactive,
CCCCOC(O)CC (stereo not given),inactive,
CC(O)C1CCCCC1 (stereo not given),inactive,
CCCCCC/C=C/C=O,inactive,
Cn1sccc1=O,inactive,
Oc1ccc(Cc2ccccc2)cc1,inactive,
CCCCCOC(=O)c1ccc(O)cc1,inactive,
CCCCC(CC)COCCCN (stereo not given),inactive,
C[C@H](CCC(=O)O)[C@H]1CC[C@H]2[C@@H]3[C@H](O)C[C@@H]4C[C@H](O)CC[C@]4(C)[C@H]3CC[C@]12C,inactive,
CC(=O)O[C@@H]1C(=O)O[C@@H]2[C@H]1OC(=O)[C@@H]2OC(C)=O,inactive,
CCC(=O)OC(C)(C)C1CC=C(C)CC1 (stereo not given),inactive,
NC1CCN(c2nc3c(cc2F)c(=O)c(C(=O)O)cn3-c2ccc(F)cc2F)C1 (stereo not given),inactive,
